An excerpt weighted towards active compounds, which were near 14% of everything screened.
Pf growth 96h – inhibits malaria parasite growth, 96 h. P. falciparum luciferase reporter growth, 96 h. Potency, µM (titrated, usually from 28.7 µM), usual class: inhibitors. hit rate 6.9% among 320,000
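Readout is luminescence from an integrated firefly luciferase in P. falciparum. Red cells, 2% hematocrit and 0.05% parasitemia final, were cultured with compound through two parasite generations (96 hours) at 37 C, 5% CO2.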
HCV inhibitor – HCV inhibition; Huh7.5.1 HCVcc-Cre infection, luciferase reporter, 44 h; Potency, µM (highest dose often 41.8 µM), actives largely listed as inhibitors; hit rate 3.4% among 340,000; AID 651820
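Luciferase read-out (15 sec integration) after a 15 min room-temperature substrate step quantifies HCVcc-Cre infection. Cells, 1,000 per well, had compound added 4 h post-plating, then virus at ~0.5 moi, and were cultured 44 h.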
MARV entry inh – inhibitors of Marburg virus binding or cell entry; Marburg virus pseudotyped entry inhibition, cell reporter; Potency, µM (titrated, usually from 37.8 µM), usual class: inhibitors; hit rate 1.8% among 300,000; calls by dose curve; tested in HEK293 cells
LASV entry inh – inhibitors of Lassa virus binding or cell entry. Lassa virus pseudotype entry inhibition, cell reporter. Potency, µM (top dose mostly 37.9 µM), most hits filed as inhibitors. hit rate 1.2% among 300,000; calls by dose curve; tested in HEK293 cells; note: nearly all actives have a fitted effect of over 50% in size
Pf growth 48h – P. falciparum growth inhibition at 48 hours (one generation) | P. falciparum luciferase growth in erythrocytes, 48 h | hit rate 5.9% among 310,000 | AID 504832 | Potency, µM (doses to about 28.7 µM), actives largely listed as inhibitors
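Growth was read as firefly luciferase luminescence after a 48 h, 37 C, 5% CO2 exposure of compounds to reporter-bearing P. falciparum cultures (0.1% parasitemia, 2% hematocrit final) in Albumax-supplemented RPMI 1640.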
HCMV inh – blocks human cytomegalovirus replication; hit rate 4.5% among 410,000; activity change, negative = inhibition, % at 57.5 µM; HFF cells, HCMV-luciferase reporter, 72 h; stronger effect = lower value; in the data active = activity change below about -60%; inconclusive = no clear call, values can overlap the other calls; inactive = above about -39%
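Compounds were evaluated in HFFs infected with an HCMV luciferase reporter virus (MOI 1 PFU/cell). Luciferase in lysates collected 72 h post infection served as the replication measure.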
Numbers stand for hits; 0 = inactive; ? = inconclusive; - = no result given; [ ] = dose if it differs, or a comment. Unless noted, calls come from the whole dose curve; as a rule, active = well fitted inhibition curve with a large enough effect; inconclusive = small, poorly fitted or top-dose-only effect, or another doubt; inactive = no such curve, though single readings can be large or run the other way.

SMILES	Pf growth 96h	HCV inhibitor	MARV entry inh	LASV entry inh	Pf growth 48h	HCMV inh
CN(C(=O)CSc1nc2ccccc2n1C)C1CCS(=O)(=O)C1 (stereo not drawn)	0	?	-	-	0	?
NS(=O)(=O)c1ccc(Sc2nc3ccccc3s2)c([N+](=O)[O-])c1	0	22µM	?	0	0	0
COc1ccc(NC(=O)NCCCN2CCN(c3cc(C)ccc3C)CC2)cc1	0	10µM	-	-	?	0
Cn1c(=O)n(C)c2cc(NC(=O)CCl)ccc21	?	?	?	18µM	1.5µM	-104
CCOC(=O)CNC(=O)CSc1nnc(NC(=O)c2ccc(C)cc2)s1	0	0	6.3µM	?	0	0
S=c1[nH]c2ncccc2o1	2.1µM	0	0	0	0	0
O=S(=O)(c1ccc(Br)cc1)N1CCN(c2ccccc2)CC1	0	0	0	0	10.4µM	0
C1CCCC(N2CCNCC2)CC1	2.9µM	0	0	?	0	0
CCC(C(=O)NCc1ccc(C)cc1)c1ccccc1 (stereo not drawn)	14.7µM	0	-	-	0	0
Cc1ccc(-c2nc(-c3ccccn3)no2)cc1Cl	-	0	?	1.4µM	0	-64
COc1cccc(C(=O)Nc2cc(NC(=O)c3cccs3)ccc2C)c1	?	0	-	-	0	-75
CCOC(=O)C1(c2ccccc2)CCN(CCC(=O)Nc2ccccc2OC)CC1	?	0	-	-	?	0
CCN(CC)CCN1C(=O)C(=O)/C(=C(/O)c2ccc(S(=O)(=O)N3CCOCC3)cc2)C1c1ccc(Cl)cc1 (stereo not drawn)	0	0	0	0	0	0
O=C(NC1CCCCC1)OC[C@@H]1CSCCS(=O)(=O)N1	-	-	-	?	-	0
Nc1[nH]c(C(=O)c2ccc(Br)cc2)c(-c2ccc(F)cc2)c1C(=O)NCCc1c[nH]c2ccccc12	-	-	-	-	-	0
Cc1ccc(-c2nnn(CC(=O)N(c3ccccc3)C(C(=O)NCC3CCCO3)c3ccc(Cl)cc3)n2)cc1 (stereo not drawn)	8.3µM	0	0	?	?	0
COc1ccc(Cl)cc1Nc1nc(-c2sc(NC(=O)C(C)(C)C)nc2C)cs1	1.7µM	?	-	-	10µM	-90
Cc1cccc(-c2nc(CCNC(=O)Cc3ccccc3)cs2)c1	-	-	-	0	-	?
CCCC1=[N+](CC(=O)c2ccc(C)cc2)CCn2cccc21	?	0	?	0	10.4µM	0
C[C@H]1CC[C@H]2C(=O)O[C@H](COc3ccc(C(C)(C)C)cc3)CN2[C@@H]1c1ccc(Br)cc1	-	-	0	-	-	-
Cc1ccc(-c2cc(C(=O)NCc3ccc4c(c3)OCO4)[nH]n2)c(O)c1C	12µM	0	0	0	0	0
CCC[C@H]1NC(=O)[C@H](C)N(C)C(=O)C(C)(C)C(=O)C(C)NC(=O)[C@H](Cc2ccc(OC)cc2)N(C)C(=O)[C@H](C(C)C)N(C)C(=O)CNC(=O)[C@H](CC(C)C)N(C)C(=O)CNC(=O)[C@H]([C@@H](C)CC)OC(=O)[C@H]1C (stereo partly drawn)	-	0.562µM	-	-	-	-
COc1cccc(NC(=O)Cn2c(=O)n(C)c(=O)c3sc4c(c32)COC(C)(C)C4)c1	2.62µM	0	-	-	4.15µM	0
O=S(=O)(c1ccccc1)N1CCN(S(=O)(=O)c2ccc(F)cc2)CC1	10.4µM	0	-	-	0	0
COC(=S)Nc1cccc(C(F)(F)F)c1	0	0	0	0	0	0
SMILES	Pf growth 96h	HCV inhibitor	MARV entry inh	LASV entry inh	Pf growth 48h	HCMV inh
CC1CN(C(=O)COC(=O)Cc2c(F)cccc2Cl)CC(C)O1 (stereo not drawn)	0	0	-	-	0	0
CCN1CCN(C(c2ccccc2)c2nnnn2Cc2ccc3c(c2)OCO3)CC1 (stereo not drawn)	0	0	-	-	0	0
N#C/C(=C\c1ccc(N2CCCC2)c([N+](=O)[O-])c1)c1nc2ccccc2[nH]1	0	0	0	0	?	0
CCOC(=O)c1c(-c2cccs2)csc1NC(=O)CN(CC)CC	?	11.2µM	?	?	?	0
CC(C)CN(CCCNC(=O)CN1N=C(c2ccccc2)CCC1=O)CC(C)C	-	-	-	0	-	0
COC(=O)c1c(SC)nc2ccccc2c1OCc1cccc(C)c1	-	-	-	0	-	0
CCOC(=O)c1cn(-c2ccccc2CO)c2c(F)c(F)c(F)cc2c1=O	?	0	0	0	0	0
O=C(Nc1ccc(F)cc1)[C@H](CSCc1ccccc1)N1Cc2ccccc2C1=O	-	-	0	0	-	0
CC(C)C[C@H](NC(=O)c1nc[nH]c1C(=O)NCC(=O)OCc1ccccc1)C(=O)OCc1ccccc1	?	0	-	-	4.65µM	0
Cc1noc(C)c1COc1ccccc1C(=O)NC(C)c1ccc(F)cc1 (stereo not drawn)	-	0	0	0	-	0
O=C1c2ccccc2C(Nc2cccc(C(F)(F)F)c2)N1Cc1ccco1 (stereo not drawn)	0	?	14µM	?	-	0
COC(=O)c1c(NC(=O)c2ccccc2OC)sc(C(=O)N2CCOCC2)c1C	0	?	0	0	?	0
CNC(=O)C[C@@H]1C(=O)N(C2CCCCC2)CC1(C)C	-	-	-	-	-	0
COc1ccccc1CNC1CCN(Cc2ccccc2)CC1	?	?	?	?	0	0
Cc1cc(NC(=O)c2cc(-c3cccnc3)nc3c(C)c(C)ccc23)no1	0	?	?	0	2.9µM	-64
Cc1ccc(Cc2c(C)nc3nc(SCC(=O)NC(C)c4ccccc4)nn3c2C)cc1 (stereo not drawn)	-	-	0	0	-	0
O=C(NCCc1ccccc1)C(=O)NCC(c1ccc2c(c1)OCO2)N1CCOCC1 (stereo not drawn)	-	-	-	0	-	0
Cc1cc(C)n(-c2nnc(NC34CC5CC(CC(C5)C3)C4)nn2)n1	2.9µM	0	?	?	3.3µM	0
COc1ccccc1C(=O)Nc1ccc(S(=O)(=O)N2CCN(C)CC2)cc1	-	0	0	0	-	0
CNC(=S)N1CCN(c2ccc([N+](=O)[O-])cc2)CC1	13.1µM	0	0	0	?	0
COC(=O)c1c(-c2ccc(N(C)C)cc2)oc2c1C(OC)CCC2 (stereo not drawn)	-	-	-	-	-	0
Cn1c(=O)c2c(nc(NCCNC(=O)c3ccco3)n2Cc2ccc(Cl)cc2Cl)n(C)c1=O	0	0	0	?	?	-74
Cc1cccc(C(=O)Nc2ccc3c(c2)CC2(C(=O)N(C)C(=O)N(C)C2=O)C2CCCN32)c1 (stereo not drawn)	8.28µM	0	-	-	?	-
Cc1ccc(C)c(N2CCN(C(=O)CCCN3C(=S)NC(C)(C)CC3C)CC2)c1 (stereo not drawn)	?	10µM	?	?	?	-63.8
COC(=O)[C@@]1(C#N)CC(=O)N([C@@H](C)c2ccccc2)[C@H]1c1ccc(OC)cc1	-	-	-	-	-	0
COc1ccc(-c2nc(CS(=O)CC(=O)NC3CCCc4ccccc43)c(C)o2)cc1OC (stereo not drawn)	?	?	0	-	-	0
COc1cc(C2CC(=O)c3cnc(N4CCN(Cc5ccccc5)CC4)nc3C2)cc(OC)c1OC (stereo not drawn)	0	?	?	23µM	9.3µM	0
O=C(CCS(=O)(=O)c1ccc(Cl)cc1)N1CCN(c2ccc(F)cc2)CC1	0	0	-	-	?	0
